Reference: the supplement of paper PMC6555819

system: VDR:RXRa (NR concentration 270 nM, RXRa partner concentration 90 nM); experiment: PBM binding z-score (relative to random genomic background probes); higher = stronger binding; sequences stand for … in GC…GCGATTGACAGCGTAGAATGAAGG
Procedure: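 Protein-binding microarray (Agilent 4x180K custom design, double-stranded 60-nt probes: 5' GC cap, 34-nt variable region, 24-nt constant primer region; full probe sequence given). Purified or IVT nuclear receptor:RXRα heterodimers (3:1 NR:RXRα, mostly 270:90 nM) or homodimers were incubated for 1 h in PBS with 2% milk and no ligand, then detected with Alexa488 antibodies. Fluorescence from o1-orientation probes (~5 replicates averaged) was converted to z-scores against 500 random hg19 background probes. Variable regions are seed direct-repeat (DR0–DR5) sites, all their single-nucleotide variants and half-site ablations.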

Question: Which PBM binding z-score does the source give for AGAATGAGGTTATACGTATATCAGGGAAGAAAGT here?
Answer: 1.69

Question: Which PBM binding z-score does the source give for TCTCGGAGGACACGAAAGGTCAGAGCTCGACATC here?
Answer: 3.28

Question: For AGAATGAGGTTATACGTAGATCTGGGAAGAAAGT, which PBM binding z-score is on record?
Answer: 1.07

Question: For TCGAGTAGGTTAGGGGCATTCAGAATGGCGTCGA, which PBM binding z-score is on record?
Answer: 0.508

Question: With TAGCCTATGTCAGATCGGGCCAGTATACGCTATA as the sequence, how does the PBM binding z-score read?
Answer: -0.407

Question: How did the PBM binding z-score turn out when CCTACTGGGCCAAAGTCATTGATCAGTCAAAGCA was run?
Answer: -0.45

Question: How did the PBM binding z-score turn out when CAAACTAGGTCAAAGGTCAAAGTCGAGCCAACCA was run?
Answer: 6.72

Question: Which PBM binding z-score does the source give for CAGACTGGGGCATAAGGTTACCATAAGCCAGCCC here?
Answer: 0.497

Question: Which PBM binding z-score does the source give for ATCGAAAGGTCGAGGAGAGTATAGAGAAAGGGAA here?
Answer: 2.64

Question: GATACAGGGTCAGGTAGAGGCCAGAGTATGGAAA was tested. Which PBM binding z-score did it give?
Answer: 3.35

Question: Which PBM binding z-score does the source give for GGTACGAGGGCATTCGAGTTGATAGCATGGCGAT here?
Answer: 3.71

Question: How did the PBM binding z-score turn out when TCTTGTAGATCAAGGAGGTTAAGAAAGCCTGAGT was run?
Answer: 1.26

Question: Which PBM binding z-score does the source give for CAAACTAGGTAAAAGGTCAAAGTCGAGCCAACCA here?
Answer: 4.86

Question: Which PBM binding z-score does the source give for ATATGTAGGTTAAGGGTCATTCAGGTTGGTTCGC here?
Answer: 5.83

Question: For CCTTACGGGTCACGAGTTTATAGCACGACGAGCG, which PBM binding z-score is on record?
Answer: 5.73

Question: For TCATATAGGTAAAAGGAGAAAGTCGGTGTGGTAA, which PBM binding z-score is on record?
Answer: 0.929

Question: Which PBM binding z-score does the source give for ACTATTAGTTGAGACGAGGGCAACCGCTAGGTTG here?
Answer: 0.628

Question: How did the PBM binding z-score turn out when TCTGCTAGGTCAGTTGGTCAGCTAGCGAGCTGCC was run?
Answer: -0.184

Question: CCTATTGGGCCATCAGGTCATTGATATCAACGTT was tested. Which PBM binding z-score did it give?
Answer: 2.12

Question: For CGTCCAAGGTCAAAGTTCAGTGAAGAGATGACGG, which PBM binding z-score is on record?
Answer: 5.84

Question: For CCTAGCTGGCCAATCTGGGTCACTCAAGGCTTGA, which PBM binding z-score is on record?
Answer: 0.147

Question: With TCGAGTAGGTTCCCAATGGGGCATTCAGCTTTCT as the sequence, how does the PBM binding z-score read?
Answer: -0.37

Question: Which PBM binding z-score does the source give for ATCGAAAGGTCGACGAGCTGAGTATACACCGTTT here?
Answer: 2.15

Question: With TCTATTAGTCGATTAGGGCAACCGAAACAGCGGA as the sequence, how does the PBM binding z-score read?
Answer: 0.568

Question: For CCTGGTTGGTCAAGGTCACACACGCTATAGGTAC, which PBM binding z-score is on record?
Answer: 4.37

Question: How did the PBM binding z-score turn out when GCTTGTAGGTCAAGGTTAAGAAAGACTAAGCTAA was run?
Answer: 2.3

Question: TCTTGTAGATCAAATGTTAAGAAAGCCGAAGCCT was tested. Which PBM binding z-score did it give?
Answer: 0.366

Question: How did the PBM binding z-score turn out when ACCTCTAGGTAAGACTCAGTTCAGTGAAGAACGC was run?
Answer: 0.00811

Question: AGTCAAAGTTCAGGACGAGGTTACGTAAAGCACG was tested. Which PBM binding z-score did it give?
Answer: 4.6

Question: How did the PBM binding z-score turn out when GCGACTGGGGCAAAGCAGGTTACCATCAGGTTGG was run?
Answer: -0.194

Question: CCTAGCAGGCCATTCTGGGTCACTCAAGGCTTGA was tested. Which PBM binding z-score did it give?
Answer: 1.04

Question: For CGAACTAGGTCATCAAGGACAGTGAATACATTGA, which PBM binding z-score is on record?
Answer: 5.54

Question: How did the PBM binding z-score turn out when CCAGTCAGGTGAAAGGTAACTCAGTCTGGTACGC was run?
Answer: 0.52

Question: With CAAACTAGGTCACAGACGTCAAAGTCCGTGCGTA as the sequence, how does the PBM binding z-score read?
Answer: 3.26

Question: How did the PBM binding z-score turn out when TCCTATAGGTAAAGGTGAAAGTCGAACGATATGA was run?
Answer: 0.86

Question: ATCTCTAGGTAAAGATAGTTCAGTAAATGCAAAT was tested. Which PBM binding z-score did it give?
Answer: 1.22

Question: ATCTCTAGGTAAGACCCAGTTCAGTGAAGAACGC was tested. Which PBM binding z-score did it give?
Answer: 1.04

Question: TCTATTAGTTGAAGGGAAACCGACGAGTCCGTTT was tested. Which PBM binding z-score did it give?
Answer: 0.851

Question: How did the PBM binding z-score turn out when CCTAGTTGGTCAAGGTCGCACACGCTATAGGTAC was run?
Answer: 1.75

Question: With GCTAGCAGGGCATTTGGGTCACTCAATGACGGGC as the sequence, how does the PBM binding z-score read?
Answer: 2.15
